For 40 compounds, Potency results are on record in PubChem BioAssay (NCATS).

Each structure is given as a SMILES string. Records with an inconclusive call do not appear. Activity calls are given as the source filed them. The call rests on the fitted dose curve; in most records, active means well fitted cell-killing curve with a large enough effect; inconclusive means small, poorly fitted or top-dose-only effect; inactive means no such curve, though single readings can be large or run the other way.
Potency means the concentration at half of the fitted maximal effect.

The assay is described as follows: Quantitative High-Throughput drug screen in 47 multiple myeloma cell lines against the NCATS MIPE library collection: JIM3_ECACC cell viability assay (AID 1918963; further: nearly all actives have a fitted effect of over 35% in size). The conditions noted are these: JIM3 myeloma viability, CellTiter-Glo ATP, 48 h; series mostly up to 45.8 µM. An excerpt: PI: Beverly A. Mock Ph.D.
Laboratory of Cancer Biology and Genetics,
Center for Cancer Research, National Cancer Institute,
National Institute of Health, Bethesda, Maryland
Drug resistance and disease progression are common in multiple myeloma (MM) patients, underscoring the need for new therapeutic combinations. […] We hypothesized that effective combinations would reduce MYC expression and enhance p16 activity. […] These preclinical data identify potentially useful drug combinations for evaluation in drug-resistant MM and reveal potential mechanisms of combined drug sensitivity.
Described herein is the primary MIPE qHTS used to cherrypick compounds. Validated compounds were then further tested for potential synergistic activiy.
[1] Peat TJ, Gaikwad SM, Dubois W, Gyabaah-Kessie N, Zhang S, Gorjifard S, Phyo Z, Andres M, Hughitt VK, Simpson RM, Miller MA, Girvin AT, Taylor A, Williams D, D'Antonio N, Zhang Y, Rajagopalan A, Flietner E, Wilson K, Zhang X, Shinn P, Klumpp-Thomas C, McKnight C, Itkin Z, Chen L, Kazandijian D, Zhang J, Michalowski AM, Simmons JK, Keats J, Thomas CJ, Mock BA. Drug combinations identified by high-throughput screening promote cell cycle transition and upregulate Smad pathways in myeloma. Cancer Lett. 2023 Aug 1;568:216284. doi: 10.1016/j.canlet.2023.216284. Epub 2023 Jun 24. PMID: 37356470; PMCID: PMC10408729.
SEQUENCE No. (e.g., 1, 2, 3, etc.); […] (e.g., Cells, Incubation, Reagent, etc.); VALUE and DESCRIPTION.
1; Cells; 5 uL; white, solid bottom 1536-well Greiner assay plate.
2; Compounds; 23 nL; Kalypsis pin tool (Wako USA) equipped with a 1536-well pin head to transfer to the assay plates.
3; Incubation; 48 hours; 37C incubation.
4; Reagent;5uL; CellTiter Glo (Promega).
5; Detector; 425V; Luminescence; Viewlux PerkinElmer.
NOTES (numbers refer to Sequence numbers above)
1. The cell-based screening methods employed in this study were like those previously published. Briefly, the corresponding myeloma cell lines were screened in 1,536-well plates with 500 cells, 5-uL per well for inhibition of cell viability (assessed by measuring ATP levels with CellTiterGlo).
2. NCATS MIPE 4.0 library of approved and investigational drugs were added using the Kalypsis pin tool. Wells treated with DMSO only for 100% viability and media only wells for 0% viability were used as controls.
3. The assay plates were covered and incubated for 48 hours in a 37C, 5% CO2 incubator with controlled humidity.
4. After 48 hours, CellTilter-GloTM luminescent substrate mix (Promega) reagent was added to the assay plate and plates we incubated for 5 min at room temperature.
5. Signal was measured as median relative luminescence units on a ViewLux (PerkinElmer) multiplate reader.
[1] Heske CM, Davis MI, Baumgart JT, Wilson K, Gormally MV, Chen L, Zhang X, Ceribelli M, Duveau DY, Guha R, Ferrer M, Arnaldez FI, Ji J, Tran HL, Zhang Y, Mendoza A, Helman LJ, Thomas CJ. Matrix Screen Identifies Synergistic Combination of PARP Inhibitors and Nicotinamide Phosphoribosyltransferase (NAMPT) Inhibitors in Ewing Sarcoma. Clin Cancer Res. 2017 Dec 1;23(23):7301-7311. doi: 10.1158/1078-0432.CCR-17-1121. Epub 2017 Sep 12. PMID: 28899971; PMCID: PMC6636827.
A general note: ATP-based viability assays read luminescence as a measure of living cells.
`CN(C)N=Nc1nc[nH]c1C(N)=O`: the Potency result is “inactive”.

As for `CN[C@@H]1CN(c2ccc3c(=O)c(C(=O)O)cn(-c4nccs4)c3n2)C[C@@H]1OC`, the Potency is 14.4 µM (active).

For the compound `COc1cccc(OC)c1-c1cc(C(=O)NC2(C(=O)O)C3CC4CC(C3)CC2C4)nn1-c1ccnc2cc(Cl)ccc12` (stereo not given), the Potency result is “inactive”.

Turning to `CC[C@H]1OC(=O)[C@H](C)[C@@H](O[C@H]2C[C@@](C)(OC)[C@@H](O)[C@H](C)O2)[C@H](C)[C@@H](O[C@@H]2O[C@H](C)C[C@H](N(C)C)[C@H]2O)[C@](C)(O)C[C@H](C)C(=NOCOCCOC)[C@H](C)[C@@H](O)[C@]1(C)O`, the Potency result is “inactive”.

As for `COc1c(C)c2c(c(O)c1CC=C(C)CCC(=O)O)C(=O)OC2`, the Potency is 4.69 µM (active).

Regarding `CC1=C[C@@H]2[C@@H]([C@@H](O)C[C@@]3(C)[C@H]2C[C@@H](C)[C@]3(O)C(=O)CO)[C@@]2(C)Cc3cnn(-c4ccccc4)c3C=C12`, the Potency was 26.4 µM (active).

`O=C(c1ccc(C(=O)N2CCC(N3CCCC3)CC2)c(Nc2ccccc2)c1)N1CCC(N2CCCC2)CC1`: the Potency result was “inactive”.

`CC(C)C[C@@H](N)[C@H](O)C(=O)N[C@H](C(=O)N[C@H](C(=O)N[C@@H](CC(=O)O)C(=O)O)C(C)C)C(C)C`: the Potency was 20.9 µM (active).

As for `NS(=O)(=O)c1ccc(Nc2nc(OCC3CCCCC3)c3[nH]cnc3n2)cc1`, the Potency was 20.9 µM (active).

For the compound `C[C@@H](O[C@H]1OCCN(Cc2n[nH]c(=O)[nH]2)[C@@H]1c1ccc(F)cc1)c1cc(C(F)(F)F)cc(C(F)(F)F)c1`, the Potency is 23.5 µM (active).

On to `CC1(COc2ccc3c(c2)ncn3-c2ccc3cccc(N4CCC(N)CC4)c3n2)COC1`, for which the Potency is 0.0118 µM (active).

In the case of `CNC1CCC(N(Cc2cccc(-c3ccncc3)c2)C(=O)c2sc3ccccc3c2Cl)CC1` (stereo not given), the Potency is 10.5 µM (active).

`CC1CCN(c2cc(N3CCN(C)CC3)ccc2NC(=O)c2cc(C#N)c[nH]2)CC1`: the Potency result is “inactive”.

`CC(C)(CO)[C@@H](O)C(=O)NCCC(=O)O`: the Potency result was “inactive”.

Take `Nc1[nH]nc2nnc(-c3c(-c4ccccc4)nn4ccccc34)cc12`: the Potency was 9.35 µM (active).

Regarding `COc1cc2c(cc1OC)[C@@H]1Cc3ccc(OC)c(OC)c3CN1CC2`, the Potency result was “inactive”.

As to `CN(C)CCCNC(=O)c1ccc(-c2cc(O)c3ncccc3c2)cc1`, the Potency was 23.5 µM (active).

Take `COc1cc2nccc(Oc3ccc(NC(=O)Nc4ccc(F)cc4F)c(F)c3)c2cc1OC`: the Potency result is “inactive”.

On to `CCNC(=O)c1noc(-c2cc(C(C)C)c(O)cc2O)c1-c1ccc(CN2CCOCC2)cc1`, for which the Potency was 0.0743 µM (active).

Consider `CCCCC(F)(F)[C@@]1(O)CC[C@H]2[C@H](CC(=O)[C@@H]2CCCCCCC(=O)O)O1`, for which the Potency result is “inactive”.

For the compound `Cc1cn([C@@H]2C[C@@H](O)[C@H](CO)O2)c(=O)[nH]c1=O`, the Potency entry was “inactive”.

As for `OC[C@H]1O[C@@H](O[C@H]2[C@@H](O)[C@@](O)(CO)O[C@@H]2CO)[C@H](O)[C@@H](O)[C@@H]1O`, the Potency entry was “inactive”.

For the compound `CN(C)CCN(C)C(=O)c1ccc(NC(=O)Nc2ccc(-c3nc(N4CCOCC4)c4ccn(CC(F)(F)F)c4n3)cc2)cc1`, the Potency was 0.105 µM (active).

Take `COc1cc2c(cc1Cc1cccc(Cl)c1F)c(=O)c(C(=O)O)cn2[C@H](CO)C(C)C`: the Potency was 20.9 µM (active).

Consider `CC[C@@H]([C@H](C)O)n1ncn(-c2ccc(N3CCN(c4ccc(OCC5CO[C@@](Cn6cncn6)(c6ccc(F)cc6F)C5)cc4)CC3)cc2)c1=O` (stereo not given in full), for which the Potency is 5.26 µM (active).

On to `Cc1cccc(-c2[nH]c(C(C)(C)C)nc2-c2ccc3c(c2)OCO3)n1`, for which the Potency is 0.833 µM (active).

Consider `C#C[C@]1(O)CC[C@H]2[C@H]3CCc4cc(OC)ccc4[C@H]3CC[C@@]21C`, for which the Potency entry is “inactive”.

Regarding `O=C(O)CCC=CCC[C@@H]1[C@H](N2CCCCC2)[C@@H](O)C[C@@H]1OCc1ccc(-c2ccccc2)cc1`, the Potency result was “inactive”.

Consider `Cc1ccc(NC(=O)Nc2cc(C(F)(F)F)ccc2F)cc1Nc1ccc2c(c1)NC(=O)C2=Cc1ccc[nH]1`, for which the Potency is 4.18 µM (active).

Consider `C[C@H]1O[C@@H](n2cc(F)c(=O)[nH]c2=O)[C@H](O)[C@H]1O`, for which the Potency is 11.8 µM (active).

Turning to `Oc1cc(O)cc(C=Cc2ccc(O)c(O)c2)c1`, the Potency is 14.8 µM (active).

On to `CCC[C@H](N[C@@H](C)C(=O)N1[C@@H]2CCCC[C@H]2C[C@H]1C(=O)O)C(=O)OCC`, for which the Potency was 14.8 µM (active).

As to `CCN1CCC(n2cc(CNc3cc(Cl)c4ncc(C#N)c(Nc5ccc(F)c(Cl)c5)c4c3)nn2)CC1`, the Potency was 14.8 µM (active).

On to `C[C@@H](NC(=O)c1ncnc(N)c1Cl)c1ncc(C(=O)Nc2cc(C(F)(F)F)c(Cl)cn2)s1`, for which the Potency is 13.2 µM (active).

Take `CN(C)c1nc(Cc2ccc(NC(=O)c3ccc(C(F)(F)F)cc3)cc2)nc(N(C)C)c1CC(=O)O`: the Potency entry is “inactive”.

Turning to `NC(=O)c1nnn(Cc2cc(Cl)c(C(=O)c3ccc(Cl)cc3)c(Cl)c2)c1N`, the Potency was 26.4 µM (active).

On to `CN(C)c1ccc(-c2nc3ncc(Cl)c(N4CCN(CC(=O)Nc5nccs5)CC4)c3[nH]2)cc1`, for which the Potency was 3.32 µM (active).

As to `O=c1cc(-c2ccc(O)c(O)c2)oc2cc(O)cc(O)c12`, the Potency entry was “inactive”.

As for `CC1(C)[C@H]2CC[C@]3(C)[C@@H](C(=O)C=C4[C@@H]5C[C@@](C)(C(=O)O)CC[C@]5(C)CC[C@]43C)[C@@]2(C)CC[C@@H]1O`, the Potency result was “inactive”.

As for `CNC(=O)c1cc(COc2nnc(Nc3ccc(Cl)cc3)c3ccoc23)ccn1`, the Potency result is “inactive”.
